Screens (PubChem BioAssay)
ALOX12 inh: inhibitors of human 12S-lipoxygenase ALOX12; Potency, µM (titrated, usually from 108 µM), for inactives: at the highest dose activity change, negative = inhibition, hits mostly inhibitors; purified 12hLO, xylenol orange hydroperoxide absorbance; hit rate 1.1% among 580,000; also: potency is read from the fitted curve at half-maximal effect
Target sequence (P18054 whole entry, looked up): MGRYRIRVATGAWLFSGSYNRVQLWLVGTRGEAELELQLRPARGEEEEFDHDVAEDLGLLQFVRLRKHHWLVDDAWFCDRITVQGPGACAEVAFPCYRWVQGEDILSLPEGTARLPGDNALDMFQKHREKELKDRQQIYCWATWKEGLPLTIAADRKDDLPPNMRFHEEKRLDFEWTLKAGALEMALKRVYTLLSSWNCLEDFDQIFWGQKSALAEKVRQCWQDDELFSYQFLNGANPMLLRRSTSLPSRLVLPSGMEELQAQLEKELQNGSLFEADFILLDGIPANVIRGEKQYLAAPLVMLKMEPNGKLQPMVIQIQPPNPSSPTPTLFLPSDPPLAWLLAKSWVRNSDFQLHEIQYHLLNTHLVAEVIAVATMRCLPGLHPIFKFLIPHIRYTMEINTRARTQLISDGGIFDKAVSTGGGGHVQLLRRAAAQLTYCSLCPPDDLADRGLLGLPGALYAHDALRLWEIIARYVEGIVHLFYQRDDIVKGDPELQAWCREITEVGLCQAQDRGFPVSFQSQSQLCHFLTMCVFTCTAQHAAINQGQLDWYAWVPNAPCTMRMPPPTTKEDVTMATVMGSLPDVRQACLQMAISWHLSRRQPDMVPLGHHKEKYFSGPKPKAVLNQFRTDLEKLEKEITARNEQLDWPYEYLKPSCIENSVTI
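Hydroperoxide product was detected by ferrous iron/xylenol orange as the 573 to 405 nm absorbance ratio. Arachidonic acid at 40 uM (final) was turned over for 30 min at room temperature by 150 nM human 12hLO, pH 7.0 Hepes buffer, after 15 min compound preincubation.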
HT1080 IDH1KD tx: kills HT-1080 cells with IDH1 knockdown. HT-1080 IDH1 knockdown viability, ATP luminescence, 48 h. Potency, µM (doses to about 46.1 µM), for the others: at the top dose activity, negative = toxicity, usual class: cytotoxic. hit rate 2% among 360,000. AID 686971;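 also: potency is read from the fitted curve at half-maximal effect; 0% = DMSO wells and -100% = cell-free medium wells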
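After a 2 h attachment period, IDH1KD HT-1080 cells took pin-transferred compound for 48 h at 37 °C; ATP-based luminescence after 10 min room-temperature reagent incubation reported viability.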
IL1B secr inh: inflammasome signaling inhibition, IL-1 beta readout | THP-1 LPS/ATP IL-1B secretion, AlphaLISA, 16 h; stronger effect = lower value | activity change, % at 57.5 µM | hit rate 4.7% among 360,000 | AID 743279; in the data active = activity change below about -50%; inconclusive = mostly about -30% to -49%
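THP-1 cells pretreated 1 hr with compounds (up to 57.5 uM final), then stimulated with LPS (250 ng/mL final) plus ATP (1.25 mM final); secreted IL-1B measured by AlphaLISA after 16 hr, decreased signal indicating inhibition.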
HT1080-NT tox: kills 2HG-producing HT-1080-NT fibrosarcoma cells. HT-1080-NT fibrosarcoma viability, CellTiter-Glo ATP luminescence, 48 h. Potency, µM (top dose mostly 46.1 µM), without a hit: at the top dose activity, negative = less viability, usual class: cytotoxic. hit rate 1.6% among 360,000. AID 686970;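 also: NT is the 2HG producing partner of a matched IDH1 knockdown line; potency is read from the fitted curve at half-maximal effect; 0% = DMSO-treated cells and -100% = media-only wells without cells; nearly all actives have a fitted effect of over 55% in size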
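Read-out is CellTiter-Glo luminescence after 10 minutes at room temperature, following 48 hours' compound treatment of HT-1080-NT cells (750 cells/well, RPMI, 5% FBS, 37 degrees C).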
TDP1 cell CPT: DT40-hTDP1 cell growth loss with CPT; chicken DT40 Tdp1-/-;hTDP1 cells + 20 nM CPT, ATP luminescence, 48 h; Potency, µM (doses to about 46.2 µM), inactives show at the top dose activity change, negative = growth inhibition, usual class: inhibitors; hit rate 12% among 420,000; AID 686979; also: potency is read from the fitted curve at half-maximal effect; nearly all actives have a fitted effect of over 55% in size
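Chicken DT40 Tdp1-/- cells complemented with human TDP1, 400 cells/well, exposed to compounds plus 20 nM camptothecin for at least 48 h at 37 C; viability read as ATP content by CellTiter-Glo luminescence.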
TDP1 cell noCPT: qHTS for Inhibitors of human tyrosyl-DNA phosphodiesterase 1 (TDP1): qHTS in cells in absence of CPT; DT40 Tdp1-/- hTDP1 cells, no CPT, ATP luminescence, 48 h; Potency, µM (titrated, usually from 46.2 µM), for the others: top-dose activity change, negative = growth inhibition, most hits filed as inhibitors; hit rate 15% among 420,000; also: potency is read from the fitted curve at half-maximal effect; nearly all actives have a fitted effect of over 55% in size
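A cellular qHTS used chicken DT40 cells lacking endogenous Tdp1 but carrying stably transfected human TDP1. Compounds were applied without camptothecin, and cell growth kinetics were judged by ATP-dependent luminescence after ≥48 hr.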
The depositor's hits bear a star; u = inconclusive; x = no result shown; [ ] = remark or other dose. The sample as a whole holds a higher share of hits than the screen did. Unless noted, calls follow the shape of the dose curve; as a rule, active = well fitted curve in the direction sought with a large enough effect; inconclusive = small, poorly fitted or top-dose-only effect, or another doubt; inactive = no such curve, though single readings can be large; an effect the other way counts as inactive or inconclusive. Unless noted, % is scaled to controls: 0 for no effect and ±100 for the full control effect.

SMILES	ALOX12 inh	HT1080 IDH1KD tx	IL1B secr inh	HT1080-NT tox	TDP1 cell CPT	TDP1 cell noCPT
CC(C)CN1CCN(C(=O)c2ccc3c(c2)CC(=O)N3Cc2ccc(F)cc2)CC1	0%	x	x	x	x	x
CCOC(=O)c1c(NC(=O)c2ccccc2N(C)S(=O)(=O)c2ccccc2)sc2c1CCCC2	-2%	9.2µM*	-9	u	u	21µM*
O=C(Nc1c(N2CCCC2)c2ccccc2oc1=O)C1CC1	4%	x	x	x	x	x
COCCOC(=O)c1c(-c2ccccc2)c(-c2ccccc2)nn(C)c1=O	-19%	x	x	x	u	21µM*
OC1(CN2CCC(c3cc(Cc4ccccc4)[nH]n3)CC2)CNCCOC1 (stereo unspecified)	8%	x	x	x	x	x
c1ccc(-c2nc(C3CC3)no2)c(OC2CN(Cc3ccncc3)C2)c1	55%	x	x	x	x	x
CC(C)C1NCCc2c1sc1ccccc21 (stereo unspecified)	4%	-27%	-50*	-22%	-3%	u
COc1cc(C(=O)Nc2ccc(NC(=O)C3CCCCC3)nc2)cc(OC)c1OC	-27%	u	-1	u	u	18µM*
C[C@@H]1CN([C@H](C)CO)S(=O)(=O)c2ccc(Br)cc2O[C@H]1CN(C)C(=O)C1CC1	10%	18%	-6	6%	-19%	-9%
Cc1ccc(-c2[nH]nc(N)c2N=Nc2ccccc2C)cc1	13%	18µM*	u	u	u	u
CC(C)CCN(Cc1ccco1)C(=O)c1cc2c(Cl)nc3ccccc3c2s1	-15%	x	x	x	u	16µM*
COc1ccc(/C(=C/Nc2cccc(Br)c2)C(C)=O)cc1OC	5%	1%	-84*	-1%	-3%	u
COc1ccccc1-c1cc(NC(C)=O)c2ncc(-c3cccc(C(C)=O)c3)n2c1	u	u	-24	u	23µM*	15µM*
COc1ccccc1-c1nc2nccc(-c3ccco3)n2n1	13%	x	x	x	x	x
COc1cc(-c2noc(C)c2-c2ccc3[nH]ccc3c2)cc(OC)c1OC	x	0.037µM*	57	1µM*	1.5µM*	1.8µM*
CN(C(=S)NC(=O)C1CCCC1)c1ccccc1	20µM*	6%	6	0%	-24%	-18%
CCNc1nc(NC(C)C)nc(N(C#N)CCOc2ccc(Cl)cc2Cl)n1	-7%	-23%	-21	-16%	u	u
Fc1ccc(C(c2nnnn2Cc2cccs2)N2CCN(C3CCCCC3)CC2)cc1 (stereo unspecified)	0%	-1%	u	-16%	u	21µM*
Cc1ccc(OCC(=O)N(Cc2ccco2)C2CCS(=O)(=O)C2)cc1C (stereo unspecified)	x	1%	-1	-1%	-7%	-27%
COc1ccc(/C=C2\SC(=O)N(CC(=O)Nc3cccnc3)C2=O)cc1OC	0%	-9%	-14	-11%	u	u
CC(C)CCn1c2ccccc2c2cc(CC(N)=O)ccc21	340%	u	-11	-2%	u	23µM*
COc1cccc(Cn2nc3c4cc(F)ccc4n(Cc4ccc(F)cc4)cc-3c2=O)c1	0%	2%	22	9%	-9%	u
CC#CCn1cc2c3c(cccc31)[C@H](CC(C)C)N[C@H](C(=O)NCCNC(C)=O)C2	110%[176 µM]	x	x	x	x	x
Cc1ccc(NC(=O)C2CC(=O)N(C(C)c3ccccc3)C2)cc1 (stereo unspecified)	u	1%	11	3%	-4%	-22%
c1ccc(Cn2nnnc2C(c2ccncc2)N2CCOCC2)cc1 (stereo unspecified)	-13%[57.4 µM]	1%	-7	1%	-12%	-11%
SMILES	ALOX12 inh	HT1080 IDH1KD tx	IL1B secr inh	HT1080-NT tox	TDP1 cell CPT	TDP1 cell noCPT
COc1cccc(CN(C)C(=O)c2[nH]c(C)c(C(C)=O)c2C)c1OC	-24%	-25%	53	-15%	18µM*	12µM*
COc1cc(CNC2CCCC2)cc(Cl)c1OCc1ccccc1F	-29%	13µM*	-76*	u	16µM*	13µM*
NC(=O)C1(N2CCCCC2)CCN(Cc2ccc(F)cc2)CC1	12%	-1%	8	7%	-22%	-11%
Cc1cc(NC(=O)C(C)C)cc(-c2nc3ccccc3o2)c1O	-5%	x	x	x	x	x
CCOc1ccccc1Nc1cc(-c2ccccc2)nc(C)n1	-1%	x	x	x	u	u
CN1CCC(OC2CCN(C(=O)c3ccc(Cl)s3)CC2)CC1	12%	x	x	x	x	x
CCN(CC(=O)N1c2ccccc2OCC1c1ccccc1)Cc1nc2cc(Cl)ccc2c(=O)[nH]1 (stereo unspecified)	3%	x	x	x	x	x
CCC1CN(C(=O)N2CCC(C(=O)NCCCc3ccccc3)CC2)c2ccccc2O1 (stereo unspecified)	-12%	x	x	x	16µM*	u
Cc1ccc(NS(=O)(=O)c2cc([N+](=O)[O-])ccc2NNC(=S)Nc2cccc(Cl)c2)c(C)c1	x	u	-22	u	u	u
COc1cc2c(cc1OC)C(C[C@H]1CN(S(=O)(=O)c3ccccc3)CC[C@H]1CC(=O)O)=NCC2	2%	x	x	x	x	x
Clc1ccc(Cl)c(-c2nn3c(COc4ccccc4)nnc3s2)c1	u	0%	3	-4%	16µM*	u
CN(c1ccccc1)S(=O)(=O)c1ccc(Cl)c(C(=O)Nc2ccc(-c3nc4ccccc4[nH]3)cc2)c1	-4%	u	11	-22%	18µM*	18µM*
